# Data taken from PubChem BioAssay (NCI).
# The panel holds about 83,000 compounds, 20% with a hit somewhere; the sample as a whole holds those more often.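 96-well plates, one dose, 48 hours. Percent growth reported; active if below 10.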 Values without a mark were called inactive. Active and inactive are the calls of the source.
# How the values were obtained:
# Assay in all cases: NCI-60 one-dose screen, 48 h (100 = growth as untreated, 0 = no growth, -100 = all killed)
# Conditions in all cases: 10 µM unless noted
# [1] = tested on: MDA-MB-435 melanoma
# [2] = tested on: SW-620 colon
# [3] = tested on: MCF7 breast
# [4] = tested on: HCT-116 colon
# [5] = tested on: HCC-2998 colon
# [6] = tested on: KM12 colon
# [7] = tested on: BT-549 breast
SMILES,growth [1],growth [2],growth [3],growth [4],growth [5],growth [6],growth [7]
COc1ccc(NC(=O)C(=O)c2c[nH]c3ccc(F)cc23)cc1,95.5%,99.9%,86.3%,79.1%,109%,94.5%,
CC(C)(C)Nc1c(-c2c3ccccc3cc3ccccc23)nc2ccccn12,90.1%,67.3%,74.2%,46.2%,86%,61.4%,92.1%
Cc1cccc(-c2cc(O)c(C(=O)N3CCOCC3)s2)c1,-50% (active),28%,19.5%,27.7%,63.2%,25.5%,51.2%
COc1cc2c(O)n(CCCn3ccnc3)c3c4cnc5cccc(c(=O)c3c2cc1OC)c54,51%,20.4%,10.8%,,70.4%,61%,27.6%
Nc1c(C(=O)c2ccccc2)nnc2ncnn12,110%,106%,97.2%,105%,97.6%,105%,
C=C1c2c(C)nn(-c3ccc(NC(C)=O)cc3)c2N(C)C23CC1C1(C)c4c(C)nn(-c5ccc(NC(C)=O)cc5)c4N(C)C(C)(CC12)C3 (configuration not stated),30.6%,27.9%,9.67% (active),13.4%,44.7%,23.6%,44%
CO[C@H]1/C=C/O[C@@]2(C)Oc3c(C)c(O)c4c(c3C2=O)C(=O)C(/C=N/N(c2ccccc2)c2ccccc2)=C(NC(=O)/C(C)=C\C=C\[C@H](C)[C@H](O)[C@@H](C)[C@@H](O)[C@@H](C)[C@H](OC(C)=O)[C@@H]1C)C4=O,-17.4% (active),2.36% (active),2.54% (active),0.555% (active),-70.4% (active),-23.9% (active),
COc1cc2ccccc2cc1C(=O)NC(=S)Nc1ccc(-c2nc3ccccc3[nH]2)cc1,80.2%,80.5%,59%,,96.3%,68.2%,45.6%
COc1ccc(-c2nc3sc4c(c3c(=O)[nH]2)CCCC4)c2ccccc12,-70.3% (active),18.9%,9.63% (active),10.7%,12.3%,7.22% (active),
COc1ccc(OC)c(Nc2nc3nonc3nc2Nc2cc(OC)ccc2OC)c1,43.1%,57.3%,65.7%,,56.7%,67.4%,
CS(=O)(=O)c1ccc(-c2[nH]c3ccc(F)cc3c2/C=N/O)cc1,99.6%,110%,82.9%,87.9%,110%,101%,91%
CCCc1nc2ccccn2c1Nc1ccc(C(=O)NO)cc1,90.2%,86.3%,79.6%,85.4%,91.4%,97.1%,98.1%
Nc1c(C(=O)c2ccc(Cl)s2)sc2nc3c(cc12)CCCC3,119%,106%,41.3%,105%,111%,96.6%,
Cc1c(C(N)=O)sc2nc(C)n(/N=c3\scc(-c4ccccc4)n3Cc3ccccc3)c(=O)c12,12.2%,12.5%,17.3%,29.1%,57.1%,13.6%,-6.7% (active)
CCN1CCN(c2ccc(Nc3cc(-c4cccnc4Nc4c(Cl)c(OC)cc(OC)c4Cl)ncn3)cc2)CC1,89.7%,55%,40.9%,71.9%,75.6%,73.9%,60.1%
CN1CCC(=C2c3ccccc3C=Cc3ccccc32)CC1,80.2%,81.1%,80.5%,66.3%,92.5%,94.4%,113%
COc1ccc(C(=O)/C=C/c2cc3c(c(OC)c2)OCC(=O)N3)cc1,26.2%,14.7%,31.5%,11.8%,67.9%,14.7%,
c1ccc2c(c1)nc(-n1ccnc1)c1nc3ccccc3n12,76.1%,65.7%,62.5%,52.5%,76%,64.9%,45.5%
N=c1ccn2c(n1)OC1C(O)C(CO)OC12 (configuration not stated),46.8%,41.5%,14.9%,18.3%,,50.6%,44.9%
CN(C)CCC(O)(Cc1ccccc1)c1ccccc1 (configuration not stated),91.8%,114%,110%,103%,87%,,
C=C1C(=O)O[C@H]2[C@H]1CC/C(Cn1cc(CNCCc3c[nH]c4ccccc34)nn1)=C\CC[C@@]1(C)O[C@@H]21,97%,46.1%,90.2%,64.8%,97.1%,98%,90.6%
CC(=O)Nc1ccc(C(=O)/C=C/c2ccccc2)cc1,89.1%,90.4%,24.3%,1.2% (active),88.7%,22.8%,
N#C/C(=C\c1ccc2c(c1)OCO2)n1nnc2ccccc21,-69.1% (active),12%,10.3%,5.72% (active),-9.93% (active),-16.2% (active),30.3%
COc1ccc(-c2cc(-c3cc(OC)ccc3OC)[nH]c(=O)c2C#N)cc1,1.49% (active),26.7%,59.5%,,75.9%,51.4%,48.7%
C=C(CNCCc1ccc(O)cc1)[C@@H]1CC[C@]2(COC3CCCCO3)CC[C@]3(C)[C@H](CC[C@@H]4[C@@]5(C)CCC(N)C(C)(C)[C@@H]5CC[C@]43C)[C@@H]12 (some centres not stated),-95% (active),-77.4% (active),-79.8% (active),-91.3% (active),-84.7% (active),-85.7% (active),-70% (active)
COc1ccc(O)c(-c2cc(-c3ccccc3)c(C#N)c(=O)[nH]2)c1,102%,105%,87.5%,,99.8%,90.8%,70.6%
COc1ccc(/C=N/NC(=O)Cn2c(-c3ccc(S(C)(=O)=O)cc3)nc3cc(Cl)ccc32)cc1,-17.8% (active),30.5%,17.2%,11.8%,19.4%,13.3%,43.1%
CSc1ncc(C)c(Nc2ccc(Cl)cc2)n1,106%,102%,,94.2%,113%,100%,87.1%
O=C(Nc1cccc2[nH]c(C(F)(F)F)nc12)c1cc(Cl)ccc1Cl,33.3%,42.4%,16.7%,25.7%,33.8%,20%,
c1ccc2c(c1)ncn2-c1nc2ccccc2n2c1nc1ccccc12,102%,78.4%,7.93% (active),67.2%,20.5%,47.7%,91.6%
